Sampled rows, rich in hits. Any-hit rate of the full collection: about 0.84%.
SRC3 TRFRET art: flags TR-FRET format artefacts in PPARgamma SRC-3 recruitment agonist screen; actives 0.39% (n = 99,000); TR-FRET ratio at 8 µM; TR-FRET artefact counter-screen, PPARgamma/SRC-3 format; hits give high values
SRC2 TRFRET art: flags TR-FRET format artefacts in PPARgamma SRC-2 recruitment agonist screen. TR-FRET artefact counter-screen; hits give high values. TR-FRET ratio at 8 µM. actives 0.4% (n = 200,000). AID 1049
SRC1 TRFRET art: TR-FRET artefact, counter-screen to PPARgamma/SRC-1 agonist assay; TR-FRET detection artefact counter-screen, emission ratio; hits give high values; TR-FRET ratio at 8 µM; actives 0.34% (n = 99,000); AID 1051; in the data active = TR-FRET ratio above about 2300
PPARg SRC-2 ag: PPARgamma-driven SRC-2 recruitment agonism; actives 0.34% (n = 200,000); activation, % at 8 µM; PPARgamma LBD-SRC-2 recruitment, biochemical; AID 1032; P37231; in the data active = activation above about 22%
Target sequence (P37231 whole entry, looked up, the tested form may be a part): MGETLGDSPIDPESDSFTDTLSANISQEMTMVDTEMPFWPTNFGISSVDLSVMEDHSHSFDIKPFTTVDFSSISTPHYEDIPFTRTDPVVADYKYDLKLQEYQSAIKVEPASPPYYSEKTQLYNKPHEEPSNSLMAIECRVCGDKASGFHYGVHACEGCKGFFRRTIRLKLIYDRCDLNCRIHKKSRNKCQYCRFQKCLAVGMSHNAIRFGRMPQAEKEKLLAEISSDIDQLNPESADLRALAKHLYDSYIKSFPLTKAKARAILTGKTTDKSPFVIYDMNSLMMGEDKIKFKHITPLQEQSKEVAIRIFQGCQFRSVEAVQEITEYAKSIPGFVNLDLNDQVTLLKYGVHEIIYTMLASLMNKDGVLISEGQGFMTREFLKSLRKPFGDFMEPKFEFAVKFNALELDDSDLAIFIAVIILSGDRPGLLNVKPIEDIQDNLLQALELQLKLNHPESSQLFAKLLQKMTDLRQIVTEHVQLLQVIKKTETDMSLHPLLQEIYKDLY
PPARg SRC3 recr: PPARgamma-driven SRC-3 recruitment agonism | biochemical PPARgamma/SRC-3 coactivator recruitment assay | activation, % at 8 µM | actives 0.26% (n = 200,000) | P37231; in the data active = activation above about 23%
PPARg SRC1 recr: PPARgamma-driven SRC-1 recruitment agonism. PPARgamma-SRC-1 coactivator recruitment biochemical assay. AID 631. actives 0.41% (n = 200,000). P37231. activation, % at 8 µM; in the data active = activation above about 19%
PPARg SRC2 conf: confirmation of agonists of SRC-2 recruitment by human PPARgamma; activation, % at 8 µM; AID 1297; biochemical SRC-2 recruitment by PPARgamma; shares compounds with PPARg SRC3 recr; actives 52% (n = 790); in the data active = activation above about 22%
PPARg SRC1 ag: human PPARgamma SRC-1 recruitment agonism, confirmation; actives 43% (n = 790); activation, % at 8 µM; PPARgamma–SRC-1 coactivator recruitment biochemical assay; shares compounds with PPARg SRC3 recr; in the data active = activation above about 20%
PPARg SRC3 ag: confirmation of agonists of SRC-3 recruitment by human PPARgamma | actives 29% (n = 790) | biochemical PPARgamma-SRC-3 coactivator recruitment, agonist mode | activation, % at 8 µM | shares compounds with PPARg SRC3 recr | AID 1301; in the data active = activation above about 24%
Each line names hits and unclear results; the compound was inactive in the other large screens (follow-up assays come after a bar, where shown). Rule as the data show it, unless noted: active = TR-FRET ratio above about 2000; inactive = the rest.

CS(=O)(=O)c1ccccc1-c1nnc(-c2ccc(Cl)cc2)o1	none
Cc1nnc(N2C(=O)C(O)=C(C(=O)c3ccco3)C2c2ccc(C(C)C)cc2)s1 (stereo unspecified)	SRC3 TRFRET art 2243, SRC2 TRFRET art 2173, SRC1 TRFRET art 2626, PPARg SRC-2 ag 33, PPARg SRC1 recr 27 | PPARg SRC2 conf inactive | PPARg SRC1 ag inactive | PPARg SRC3 ag inactive
CC[n+]1c(/C=C/c2ccc(N(C)C)cc2)ccc2ccccc21	SRC3 TRFRET art 2785, SRC2 TRFRET art 2167, SRC1 TRFRET art 3540, PPARg SRC-2 ag 64, PPARg SRC3 recr 47, PPARg SRC1 recr 61 | PPARg SRC2 conf 53 | PPARg SRC1 ag 39 | PPARg SRC3 ag 30
O=C1NC(c2ccccc2)C(C(=O)c2cccs2)=C1O (stereo unspecified)	PPARg SRC1 recr 20 (no result: SRC3 TRFRET art, SRC1 TRFRET art) | PPARg SRC2 conf inactive | PPARg SRC1 ag inactive | PPARg SRC3 ag inactive
COc1ccc(-c2nc(S(=O)(=O)c3ccccc3)c(N3CCOCC3)o2)cc1	none
c1ccc(Cc2noc(CN3CCN(CCOc4ccccc4)CC3)n2)cc1	none
CCN(C(=O)COC(=O)c1cncc(Br)c1)C1CCS(=O)(=O)C1 (stereo unspecified)	none
CC(C)C1Cc2c(C#N)c(N)sc(=S)c2CO1 (stereo unspecified)	SRC2 TRFRET art 2315, PPARg SRC-2 ag 39, PPARg SRC3 recr 47, PPARg SRC1 recr 33 (no result: SRC3 TRFRET art, SRC1 TRFRET art) | PPARg SRC2 conf inactive | PPARg SRC1 ag inactive | PPARg SRC3 ag inactive
C=CCN1CCN(C(CCC)c2nnnn2Cc2ccco2)CC1 (stereo unspecified)	none
COc1ccc(NC(C)C(=O)N/N=C/c2ccccc2OCc2cccc(Br)c2)cc1 (stereo unspecified)	PPARg SRC3 recr 37, PPARg SRC1 recr 22 | PPARg SRC2 conf inactive | PPARg SRC1 ag 24 | PPARg SRC3 ag inactive
COc1ccccc1S(=O)(=O)Cc1ccc(C(=O)NCCN2CCCCCC2)o1	none
Cn1c(=O)cc(SCC(=O)Nc2ccccn2)c2ccccc21	SRC2 TRFRET art 2585, PPARg SRC-2 ag 59, PPARg SRC3 recr 65, PPARg SRC1 recr 45 (no result: SRC3 TRFRET art, SRC1 TRFRET art) | PPARg SRC2 conf 34 | PPARg SRC1 ag 24 | PPARg SRC3 ag 27
Cc1ccc(NC(=O)CSc2nnc(-c3ccccc3Br)o2)cc1C	none (no result: SRC3 TRFRET art, SRC1 TRFRET art)
NC(=S)NN=C1c2cc(S(=O)(=O)N3CCOCC3)ccc2-c2ccc(S(=O)(=O)N3CCOCC3)cc21	SRC1 TRFRET art 2316
Cc1cc(C(F)F)n2nc(C(=O)Nc3cccnc3Cl)nc2n1	none (no result: SRC3 TRFRET art, SRC1 TRFRET art)
COc1cccc(-c2csc(N3CCN(C(=S)Nc4ccccc4Cl)CC3)n2)c1	none (no result: SRC3 TRFRET art, SRC1 TRFRET art)
Cc1cc(C)c(NC(=O)CSc2nc3ccc(NC(=O)CSc4nnnn4Cc4ccccc4)cc3s2)c(C)c1	PPARg SRC-2 ag 24 (no result: SRC3 TRFRET art, SRC1 TRFRET art) | PPARg SRC2 conf inactive | PPARg SRC1 ag inactive | PPARg SRC3 ag inactive
Cc1ccnc(NC(=O)CCCOc2cc(=O)n(C)c3ccccc23)c1	none (no result: SRC3 TRFRET art, SRC1 TRFRET art)
O=C1N=C(N2CCCC2C(=O)O)S/C1=C\c1ccco1 (stereo unspecified)	none
CNc1nc(-c2c[nH]c3ccccc23)cs1	none (no result: SRC3 TRFRET art, SRC1 TRFRET art)
CC(=O)Oc1c(/C=C(\C#N)C(N)=O)[nH]c2ccccc12	PPARg SRC-2 ag 22, PPARg SRC1 recr 21 | PPARg SRC2 conf 22 | PPARg SRC1 ag inactive | PPARg SRC3 ag inactive
CCOC(=O)c1c(NC(=S)Nc2ccc(Cl)cc2)sc(C)c1C	none (no result: SRC3 TRFRET art, SRC1 TRFRET art)
COC(=O)CN(n1cnnc1)S(=O)(=O)c1ccc(C)cc1	none (no result: SRC3 TRFRET art, SRC1 TRFRET art)
